The panel holds about 79,000 compounds, 15% with a hit somewhere; the sample as a whole holds those more often. Activity calls are given as the source filed them. Cut-off read from the data, not from the text of the source: active = growth inhibition above about 70%; inactive = the rest.
Columns and labels:
[1] = NCI Yeast Anticancer Drug Screen. Data for the rad52 strain (AID 147);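 note: 0% = growth of vehicle-treated control cultures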; conditions: S. cerevisiae rad52 mutant growth inhibition, stronger effect = higher value
Procedure, shortened: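 Compounds are applied to a genetically defined yeast strain lacking normal DNA damage repair, and inhibition of growth is expressed relative to cultures given vehicle only.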

[2] = NCI Yeast Anticancer Drug Screen. Data for the wt1 strain (AID 149);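 note: 0% = growth of vehicle-treated wt1 cultures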; conditions: S. cerevisiae wt1 strain (SPY 50644) growth inhibition, stronger effect = higher value
Procedure, shortened: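 Using yeast strain wt1, compound-induced growth inhibition was determined against vehicle-treated cultures.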

[3] = NCI Yeast Anticancer Drug Screen. Data for the rad50EPP+ strain (AID 151);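 note: 0% = growth of vehicle-treated control cultures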; conditions: S. cerevisiae rad50 mutant strain, stronger effect = higher value
Procedure, shortened: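 Compounds were applied to the rad50EPP+ yeast strain, which bears a defined DNA repair alteration, and growth inhibition was determined relative to vehicle-treated cultures.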

[4] = NCI Yeast Anticancer Drug Screen. Data for the mgt1 strain (AID 153); conditions: S. cerevisiae mgt1 mutant growth inhibition, stronger effect = higher value
Procedure, shortened: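 Strain: mgt1 yeast, one of a set carrying defined DNA damage repair or cell cycle control alterations. Compound-treated growth compared with vehicle.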

[5] = NCI Yeast Anticancer Drug Screen. Data for the rad50 strain (AID 155);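 note: 0% = growth of vehicle-only cultures of the same strain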; conditions: S. cerevisiae rad50 strain growth inhibition, stronger effect = higher value
Procedure, shortened: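 Relative growth inhibition (compound vs vehicle) was measured in yeast with a defined repair-gene alteration.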

[6] = NCI Yeast Anticancer Drug Screen. Data for the mec2-1 strain (AID 157); conditions: S. cerevisiae mec2-1 strain, stronger effect = higher value
Procedure, shortened: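 Strain: mec2-1 (DNA repair/cell cycle alteration). Compound exposure, then growth measured; inhibition expressed relative to vehicle.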

[7] = NCI Yeast Anticancer Drug Screen. Data for the rad14 strain (AID 159);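 note: 0% = growth of vehicle-treated control cultures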; conditions: S. cerevisiae rad14 strain growth inhibition, stronger effect = higher value
Procedure, shortened: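 Screen for anticancer potential: a yeast strain altered in DNA damage repair is grown with compound, and reduced growth is quantified against vehicle controls.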

[8] = NCI Yeast Anticancer Drug Screen. Data for the sgs1 mgt1 strain (AID 161);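 note: 0% = growth of cultures given vehicle only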; conditions: S. cerevisiae sgs1 mgt1 strain, stronger effect = higher value
Procedure, shortened: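 Inhibition of yeast growth, normalised to vehicle-treated controls, is reported for a strain bearing genetic alterations in DNA damage repair.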

[9] = NCI Yeast Anticancer Drug Screen. Data for the CLN2oe strain (AID 163);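 note: 0% = growth of vehicle-only control cultures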; conditions: S. cerevisiae CLN2oe strain, stronger effect = higher value
Procedure, shortened: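 Growth of a genetically modified yeast strain is measured after compound exposure and compared with cultures given vehicle alone.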

[10] = NCI Yeast Anticancer Drug Screen. Data for the cln2 rad14 strain (AID 165);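 note: 0% = growth equal to vehicle treated cultures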; conditions: S. cerevisiae cln2 rad14 strain, stronger effect = higher value
Procedure, shortened: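 Compounds are applied to the cln2 rad14 yeast strain, and growth is then compared with that of vehicle-treated cultures to give inhibition.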

[11] = NCI Yeast Anticancer Drug Screen. Data for the bub3 strain (AID 167); conditions: S. cerevisiae bub3 mutant strain, stronger effect = higher value
Procedure, shortened: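 Screening used yeast with an engineered genetic alteration affecting cell cycle control. Compound-exposed cultures were compared with vehicle cultures, and reduced growth was taken as inhibition.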

[12] = NCI Yeast Anticancer Drug Screen. Data for the wt2 strain (AID 169);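 note: 0% = growth of vehicle-treated yeast cultures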; conditions: S. cerevisiae wt2 strain growth inhibition, stronger effect = higher value
Procedure, shortened: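 This strain belongs to a panel of yeast strains with defined genetic alterations in DNA damage repair or cell cycle control. Compounds are applied, and growth inhibition is measured against vehicle-treated cultures.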

[13] = NCI Yeast Anticancer Drug Screen. Data for the mlh1 strain (AID 171);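 note: 0% = growth of vehicle-treated control cultures of the same strain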; conditions: S. cerevisiae mlh1 strain growth inhibition, stronger effect = higher value
Procedure, shortened: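 Growth of the mutant yeast strain after compound exposure, expressed as inhibition relative to vehicle-only controls.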

[14] = NCI Yeast Anticancer Drug Screen. Data for the sgs1 strain (AID 173);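 note: 0% = growth of vehicle-only control cultures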; conditions: S. cerevisiae sgs1 mutant, stronger effect = higher value
Procedure, shortened: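 Growth of a yeast strain bearing a defined genetic alteration is measured after compound treatment. Inhibition is expressed relative to vehicle-only controls.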

[15] = NCI Yeast Anticancer Drug Screen. Data for the mlh1 rad18 strain (AID 175); conditions: S. cerevisiae mlh1 rad18 strain growth inhibition, stronger effect = higher value
Procedure, shortened: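 Read-out is yeast growth inhibition, calculated against vehicle-only controls. The compound was applied to a strain engineered with DNA damage repair alterations.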

[16] = NCI Yeast Anticancer Drug Screen. Data for the rad18 strain (AID 177); conditions: S. cerevisiae rad18 mutant growth inhibition, stronger effect = higher value
Procedure, shortened: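 Growth of the mutant yeast strain after compound exposure, normalised to vehicle-only cultures.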

[17] = at 5.0 µM (retest, dose inferred, filed as 0.5)
[18] = at 50.0 µM (retest, dose inferred, filed as 5.0)

Measured: growth inhibition

Oc1ccc2nc3ccccc3nc2c1
active: [1]; at 100.0 µM 95% | [2]; at 100.0 µM 72% | [3]; at 33.0 µM 77% | [3]; at 100.0 µM 96% | [4]; at 100.0 µM 80% | [5]; [18] 89% | [5]; at 50.0 µM 91.5% | [5]; at 100.0 µM 92% | [6]; at 50.0 µM 72.7% | [6]; at 100.0 µM 95% | [7]; at 100.0 µM 85% | [11]; at 50.0 µM 88% | [11]; at 100.0 µM 82% | [12]; at 100.0 µM 73% | [13]; at 100.0 µM 80% | [14]; at 100.0 µM 84% | [15]; [18] 82% | [15]; at 50.0 µM 86.8% | [16]; at 100.0 µM 91%
inactive: [1]; at 1.2 µM -1% | [1]; at 3.7 µM 4% | [1]; at 11.0 µM 24% | [1]; at 33.0 µM 64% | [2]; at 1.2 µM 1% | [2]; at 3.7 µM 6% | [2]; at 11.0 µM 21% | [2]; at 33.0 µM 26% | [3]; at 1.2 µM -1% | [3]; at 3.7 µM -2% | [3]; at 11.0 µM 23% | [4]; at 1.2 µM -2% | [4]; at 3.7 µM -5% | [4]; at 11.0 µM 10% | [4]; at 33.0 µM 43% | [5]; at 1.2 µM 2% | [5]; at 3.7 µM 5% | [5]; [17] 9% | [5]; at 11.0 µM 23% | [5]; at 33.0 µM 68% | [6]; at 1.2 µM 2% | [6]; at 3.7 µM 7% | [6]; [17] 13% | [6]; at 11.0 µM 24% | [6]; at 33.0 µM 52% | [6]; [18] 58% | [7]; at 1.2 µM 1% | [7]; at 3.7 µM 5% | [7]; at 11.0 µM 18% | [7]; at 33.0 µM 31% | [8]; [17] -3% | [8]; [18] 20% | [8]; at 50.0 µM 48.5% | [9]; at 1.2 µM 4% | [9]; at 3.7 µM 2% | [9]; at 11.0 µM 11% | [9]; at 33.0 µM 22% | [9]; at 100.0 µM 67% | [10]; [17] 19% | [10]; [18] 20% | [10]; at 50.0 µM 65.5% | [11]; at 1.2 µM 2% | [11]; at 3.7 µM 5% | [11]; [17] -8% | [11]; at 11.0 µM 29% | [11]; at 33.0 µM 46% | [11]; [18] 61% | [12]; at 1.2 µM -1% | [12]; at 3.7 µM 4% | [12]; at 11.0 µM 13% | [12]; at 33.0 µM 27% | [13]; at 1.2 µM -3% | [13]; at 3.7 µM -2% | [13]; at 11.0 µM 11% | [13]; at 33.0 µM 27% | [14]; at 1.2 µM -2% | [14]; at 3.7 µM 2% | [14]; at 11.0 µM 18% | [14]; at 33.0 µM 29% | [15]; [17] 35% | [16]; at 1.2 µM -3% | [16]; at 3.7 µM 8% | [16]; at 11.0 µM 15% | [16]; at 33.0 µM 54%

CSc1ccccc1[As](C)C
inactive: [1]; at 1.2 µM 1% | [1]; at 3.7 µM 16% | [2]; at 1.2 µM -1% | [2]; at 3.7 µM 15% | [3]; at 1.2 µM 1% | [3]; at 3.7 µM 11% | [4]; at 1.2 µM -1% | [4]; at 3.7 µM 16% | [5]; at 1.2 µM 7% | [5]; at 3.7 µM -15% | [6]; at 1.2 µM 2% | [6]; at 3.7 µM 24% | [7]; at 1.2 µM 5% | [7]; at 3.7 µM 26% | [9]; at 1.2 µM -4% | [9]; at 3.7 µM -1% | [9]; at 11.0 µM 32% | [10]; [17] 27% | [11]; at 1.2 µM -6% | [11]; at 3.7 µM 13% | [11]; [17] 1% | [11]; [18] 50% | [12]; at 1.2 µM -1% | [12]; at 3.7 µM 21% | [13]; at 1.2 µM 1% | [13]; at 3.7 µM 20% | [14]; at 1.2 µM 4% | [14]; at 3.7 µM 34% | [16]; at 1.2 µM 8% | [16]; at 3.7 µM 43%
active: [1]; at 11.0 µM 84% | [1]; at 33.0 µM 99% | [1]; at 100.0 µM 99% | [2]; at 11.0 µM 88% | [2]; at 33.0 µM 99% | [2]; at 100.0 µM 99% | [3]; at 11.0 µM 74% | [3]; at 33.0 µM 98% | [3]; at 100.0 µM 99% | [4]; at 11.0 µM 75% | [4]; at 33.0 µM 99% | [4]; at 100.0 µM 99% | [5]; [17] 96% | [5]; at 11.0 µM 86% | [5]; at 33.0 µM 98% | [5]; [18] 99% | [5]; at 50.0 µM 99.3% | [5]; at 100.0 µM 99% | [6]; [17] 90% | [6]; at 11.0 µM 92% | [6]; at 33.0 µM 99% | [6]; [18] 99% | [6]; at 50.0 µM 99.5% | [6]; at 100.0 µM 99% | [7]; at 11.0 µM 87% | [7]; at 33.0 µM 99% | [7]; at 100.0 µM 100% | [8]; [17] 97% | [8]; [18] 99% | [8]; at 50.0 µM 99.5% | [9]; at 33.0 µM 99% | [9]; at 100.0 µM 98% | [10]; [18] 98% | [10]; at 50.0 µM 98.1% | [11]; at 11.0 µM 77% | [11]; at 33.0 µM 99% | [11]; at 50.0 µM 98.8% | [11]; at 100.0 µM 99% | [12]; at 11.0 µM 85% | [12]; at 33.0 µM 99% | [12]; at 100.0 µM 99% | [13]; at 11.0 µM 90% | [13]; at 33.0 µM 99% | [13]; at 100.0 µM 100% | [14]; at 11.0 µM 95% | [14]; at 33.0 µM 99% | [14]; at 100.0 µM 99% | [15]; [17] 97% | [15]; [18] 99% | [15]; at 50.0 µM 99.5% | [16]; at 11.0 µM 92% | [16]; at 33.0 µM 99% | [16]; at 100.0 µM 99%

CC1(Cl)CC(C)(/C=C/Cl)C(Cl)CC1Cl (stereo unspecified)
inactive: [1]; at 1.2 µM 6% | [1]; at 3.7 µM 8% | [1]; at 11.0 µM 13% | [1]; at 33.0 µM 22% | [1]; at 100.0 µM 43% | [2]; at 1.2 µM 3% | [2]; at 3.7 µM 3% | [2]; at 11.0 µM 3% | [2]; at 33.0 µM 10% | [2]; at 100.0 µM 35% | [3]; at 1.2 µM 2% | [3]; at 3.7 µM 0% | [3]; at 11.0 µM 6% | [3]; at 33.0 µM 15% | [3]; at 100.0 µM 24% | [4]; at 1.2 µM 2% | [4]; at 3.7 µM 1% | [4]; at 11.0 µM 3% | [4]; at 33.0 µM 5% | [4]; at 100.0 µM 43% | [5]; at 1.2 µM -1% | [5]; at 3.7 µM -8% | [5]; [17] 12% | [5]; at 11.0 µM -3% | [5]; at 33.0 µM 28% | [5]; [18] -8% | [5]; at 50.0 µM 58.6% | [5]; at 100.0 µM 48% | [6]; at 1.2 µM 5% | [6]; at 3.7 µM 3%

Source: PubChem BioAssay (NCI)
